Source: the supplement of paper PMC11018630
Counter-ions that a name gives are not always drawn. ± gives the standard deviation of the averaged measurements. The full ranking holds about 1,100 compounds; the median of “day of extracellular matrix detachment from plate” is about 16, and the lowest 2% start at about 10. What follows is part of a selection rich in the lowest values, with near analogues and random picks from the rest.

test system: RDEB dermal fibroblasts EB71; assay: day of extracellular matrix detachment from plate (days); higher = delayed detachment (less fibrotic matrix); conditions: compound concentration: 10 uM

| Compound | day of extracellular matrix detachment from plate |
| --- | --- |
| O=c1sn(-c2cccc3ccccc23)c(=O)n1Cc1ccccc1 [Tideglusib] | 18.7 ± 4 |
| CC1(C)Cc2c(-c3ccccc3)c(-c3ccc(Cl)cc3)c(CC(=O)O)n2C1 [Licofelone] | 16 |
| NC(=O)c1ccc(I)c([N+](=O)[O-])c1 [Iniparib (BSI-201)] | 12.3 ± 1.1 |
| CC(=O)Nc1ccc(O)cc1 [Acetaminophen] | 11 |
| CC(=O)Nc1ccccc1 [Acetanilide] | 10 ± 1.7 |
| CCOc1ccc(NC(C)=O)cc1 [Phenacetin] | 12 |
| C=C1[C@H](CO)[C@@H](O)C[C@@H]1n1cnc2c(=O)[nH]c(N)nc21 [Entecavir Hydrate] | 12.7 ± 2.9 |
| CCOc1nc2cccc(C(=O)OCc3oc(=O)oc3C)c2n1Cc1ccc(-c2ccccc2-c2noc(=O)[nH]2)cc1 [Azilsartan Medoxomil] | 19 ± 1.7 |
| CCCCCC(=O)O[C@]1(C(C)=O)CC[C@H]2[C@@H]3CCC4=CC(=O)CC[C@]4(C)[C@H]3CC[C@@]21C [Hydroxyprogesterone caproate] | 20 |
| C[C@@H]1C[C@H]2[C@@H]3CCC4=CC(=O)C=C[C@]4(C)[C@@]3(Cl)[C@@H](O)C[C@]2(C)[C@@]1(OC(=O)c1ccco1)C(=O)CCl [Mometasone furoate] | 29.5 ± 7.1 |
| C[C@H](Cc1cc2c(c(C(N)=O)c1)N(CCCO)CC2)NCCOc1ccccc1OCC(F)(F)F [Silodosin] | 11 |
| CCCC(=O)OCOC(=O)C1=C(C)NC(C)=C(C(=O)OC)C1c1cccc(Cl)c1Cl (centres undefined) [Clevidipine Butyrate] | 19.3 ± 6.3 |
| CC(=O)OCC(=O)[C@H]1CC[C@H]2[C@@H]3CCC4=CC(=O)CC[C@]4(C)[C@H]3CC[C@]12C [Deoxycorticosterone acetate] | 13 |
| C=C1/C(=C\C=C2/CCC[C@]3(C)[C@@H]([C@H](C)CCCC(C)C)CC[C@@H]23)C[C@@H](O)C[C@@H]1O [Alfacalcidol] | 36 |
| CCCCCCCC(=O)N[C@H](CN1CCCC1)[C@H](O)c1ccc2c(c1)OCCO2 [Eliglustat Tartrate] | 18.3 ± 7.6 |
| COc1ccc(-c2ccc3cc(C(=O)O)ccc3c2)cc1C12CC3CC(CC(C3)C1)C2 [Adapalene] | 16 |
| Cc1c(F)cc(C(=O)NC2CC2)cc1-c1ccc(C(=O)NCC(C)(C)C)cn1 | 16 ± 1.4 |
| CCCCCCCCCCCCCCCC(=O)O[C@@H]1[C@@H](O)[C@@H](O)[C@@H]([C@H](NC(=O)[C@@H]2C[C@@H](CCC)CN2C)[C@H](C)Cl)O[C@@H]1SC [Clindamycin palmitate HCl] | 18 |
| Cc1cn([C@H]2O[C@@H](CO)[C@H](O)[C@H]2F)c(=O)[nH]c1=O [Clevudine] | 15.3 ± 2.3 |
